An excerpt weighted towards active compounds, which were near 7.4% of everything screened.
CRE-bla Fsk: modulators of forskolin-stimulated CRE signaling in CHO cells; CHO CRE-bla reporter (cAMP response element driving beta-lactamase), forskolin EC10, beta-lactamase ratio; Potency, µM (doses to about 38.2 µM), most hits filed as activators; actives 2.5% (n = 71,000); active = well fitted activation curve with a large enough effect in the signal ratio, with a control signal flat, not every such curve was filed as active; inconclusive = small, poorly fitted or top-dose-only effect, or effect the other way, or a change in a side signal; the % refers to the signal ratio
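Using CellSensor CRE-bla CHO cells in Opti-MEM with 0.5% dialyzed FBS, compounds were titrated with EC10 NKH 477 for 3 h at 37 °C. CCF4 ratio (460/530 nm) gave %Activity; AC50 derived.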
HEK293 cAMP cs: parental HEK293 cAMP activation (counter-screen); parental HEK293 CNG cAMP sensor, membrane potential fluorescence; Potency, µM (doses to about 57.1 µM), hits mostly activators; actives 2.5% (n = 73,000); note: nearly all actives have a fitted effect of over 55% in size
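Parental HEK 293 cells stably expressing a modified CNG channel (no TSHR) report cAMP rise as membrane depolarization. Membrane potential dye with 100 uM RO 20-1724 was loaded for 60 min at room temperature, then compound added for 30 min; fluorescence read at 590 nm.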
ERK AVP block: blocks ERK signaling stimulated by vasopressin | HEK293-V1b, vasopressin-stimulated pERK AlphaScreen | actives 0.99% (n = 72,000) | AID 995 | Potency, µM (doses to about 57.5 µM), hits mostly inhibitors; note: nearly all actives have a fitted effect of over 55% in size
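V1b-HEK293 cells; cpd 30 min 37C; 25 nM vasopressin 5 min; lyse 10 min; AlphaScreen beads 5 hr RT. Normalized to DMSO basal and 25 nM vasopressin; AC50 by Hill fit.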
TSHR agonist: agonists of human thyroid stimulating hormone receptor; AID 926; Potency, µM (titrated, usually from 57.1 µM), usual class: activators; HEK293-CNG-TSHR cells (CNG channel as cAMP sensor), membrane potential dye, cAMP; actives 0.48% (n = 73,000); active = well fitted activation curve with a large enough effect in the main read-out, with a control signal flat, not every such curve was filed as active; inconclusive = small, poorly fitted or top-dose-only effect, or a change in a side signal; inactive = no such curve, though single readings can be large or run the other way; reference of the percent scale not stated here;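 note: the control signal comes from parental cells without the receptor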
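HEK 293 cells stably expressing TSHR and a cAMP-gated CNG channel; parental CNG-only cells as counterscreen. Cells preloaded 60 min with membrane potential dye plus 100 uM RO 20-1724, then compound 30 min; fluorescence read at 590 nm.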
Tau fil binding: binders of human tau filaments; actives 2% (n = 71,000); AID 596; P10636; recombinant tau filaments, thioflavin S fluorescence, 15 h; filaments grown with octadecylsulfate alongside compound; Potency, µM (highest dose often 57.1 µM);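 note: actives lower thioflavin S fluorescence by blocking filaments or displacing dye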
Target sequence (P10636 whole entry, looked up): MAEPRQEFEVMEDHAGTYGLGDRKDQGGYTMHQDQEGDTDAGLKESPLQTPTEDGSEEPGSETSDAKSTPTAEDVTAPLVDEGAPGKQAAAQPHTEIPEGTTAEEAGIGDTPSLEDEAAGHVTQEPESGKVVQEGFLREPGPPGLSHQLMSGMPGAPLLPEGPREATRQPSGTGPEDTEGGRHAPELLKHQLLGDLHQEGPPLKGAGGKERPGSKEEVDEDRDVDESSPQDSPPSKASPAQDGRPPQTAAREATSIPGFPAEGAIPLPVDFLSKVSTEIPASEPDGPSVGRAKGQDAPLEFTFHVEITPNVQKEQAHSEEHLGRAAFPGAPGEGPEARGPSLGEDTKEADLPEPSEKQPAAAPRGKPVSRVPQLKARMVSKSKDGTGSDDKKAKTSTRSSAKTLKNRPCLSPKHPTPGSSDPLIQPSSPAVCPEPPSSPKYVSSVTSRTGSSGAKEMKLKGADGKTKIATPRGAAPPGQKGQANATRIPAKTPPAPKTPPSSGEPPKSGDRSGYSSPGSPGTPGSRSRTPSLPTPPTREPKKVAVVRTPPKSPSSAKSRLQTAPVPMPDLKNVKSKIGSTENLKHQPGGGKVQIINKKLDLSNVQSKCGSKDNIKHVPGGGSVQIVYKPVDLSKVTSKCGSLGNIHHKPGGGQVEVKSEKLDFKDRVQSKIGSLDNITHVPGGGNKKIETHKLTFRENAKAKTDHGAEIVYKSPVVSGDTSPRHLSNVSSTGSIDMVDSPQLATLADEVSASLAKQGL
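Thioflavine S fluorescence (ex 450, em 510 nm) reports filaments formed from 1 uM human tau plus 30 uM ODS over 15 h at 37 C (10 mM HEPES pH 7.4, 100 mM NaCl, 5 mM DTT); compounds displacing dye or blocking filaments lower signal.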
Hits are given with their value; . = inactive; ? = inconclusive; / = no result given; [ ] = another dose, or the depositor's remark. Unless noted, calls come from the whole dose curve; as a rule, active = well fitted curve in the direction sought with a large enough effect; inconclusive = small, poorly fitted or top-dose-only effect, or another doubt; inactive = no such curve, though single readings can be large; an effect the other way counts as inactive or inconclusive.

SMILES | CRE-bla Fsk | HEK293 cAMP cs | ERK AVP block | TSHR agonist | Tau fil binding
CCOC(=O)C(C(C)=O)c1c(Br)c(O)c(O)c2c(C(=O)c3ccc(C)cc3)coc12 (configuration not stated) | ? | . | ? | . | 10µM
O=C(C1CCCCC1)N(Cc1ccccc1)c1ccccn1 | . | . | . | . | .
COc1ccc(S(=O)(=O)n2nc(-c3cc(OC)c(OC)c(OC)c3)cc2N)cc1OC | 5.01µM | . | . | . | .
C=CC[C@@H]1C=C[C@H](O/N=C(\C)CCN2CCc3nc(-c4ccccc4)c(-c4ccccc4)cc3C2)[C@H](CO)O1 | / | .[11.4 µM] | .[11.5 µM] | .[11.4 µM] | /
CC(C)C(OC(=O)c1ccco1)C(=O)NCc1ccccc1 (configuration not stated) | ? | 25µM | . | ? | .
CCOC(=O)c1c(CN2CCCCC2)n(C)c2cc(Br)c(O)c(CN(C)C)c12 | . | . | . | . | .
NNC(=O)Cc1cccnc1 | .[7.6 µM] | .[11.4 µM] | .[11.5 µM] | .[11.4 µM] | .[11.4 µM]
CC(C)Sc1nc2c(c(=O)n(C)c(=O)n2C)n1Cc1ccc(Cl)cc1 | . | 7.9µM | ? | ? | .
C=C1C=C(Br)C2(OCCCO2)[C@H]2OC12 (some centres not stated) | / | .[11.4 µM] | .[11.5 µM] | .[11.4 µM] | /
CCn1c(SCC(=O)NCc2ccccc2)nc2ccccc2c1=O | . | . | . | . | .
COc1ccccc1-c1nnc2sc(COc3ccc(Cl)cc3)nn12 | . | ? | ? | ? | .
CN(C)C=Nc1ncc2c3ccccc3n(CCN(C)C)c2c1C#N | . | . | . | . | .
O=C(Nc1ccc2nc(-c3cccs3)c(-c3cccs3)nc2c1)N1CCOCC1 | 10µM | . | . | . | .
CC(C)CC(c1nnnn1Cc1ccco1)N1CCN(C2CCCC2)CC1 (configuration not stated) | . | 3.2µM | . | ? | .
CO[C@@H]1CC[C@@]2(C)[C@@H](CC[C@@]3(C)[C@H]2CC=C2[C@H]4CC(C)(C)[C@H](O)[C@@H](OC(C)=O)[C@]4(CO)[C@H](O)C[C@]23C)[C@@]1(C)CO (tested in a mixture with another compound) | ? | . | ? | 16µM | .
CCOC(=O)C(C)Oc1cccc2c(=O)n(CC(=O)NCc3ccc4c(c3)OCO4)ccc12 (configuration not stated) | ? | . | / | . | .
COc1ccc(C(=O)OCCN2CCOCC2)cc1OC | 10µM | . | . | . | .
CN1CCc2c(sc3c2C(=O)NC(c2ccc(-c4cccc(Cl)c4)o2)N3)C1 (configuration not stated) | ? | . | . | . | 1.3µM
Cc1nnc2ccc(Oc3ccc(-c4ccccc4)cc3)nn12 | 0.79µM | ? | . | ? | .
COc1cccc2c1C(=O)c1c(O)c3c(c(O)c1C2=O)C[C@](O)(C(=O)CO)C[C@H]3O[C@@H]1C[C@H](N)[C@H](O)[C@H](C)O1 | . | . | . | . | 5µM
COc1ccc(-n2c(=O)c(-c3cccs3)nc3cncnc32)cc1 | 3.2µM | . | . | . | .
Cc1ccc(S(=O)(=O)N[C@@H]2COC(=O)C/C=C\[C@H](C)COC(=O)N[C@@H](C)C(=O)C/C=C\[C@H]2C)cc1 | / | ? | .[11.5 µM] | ? | /
CC(=O)N1CCC2(CCCN(C(c3ccccc3)c3ccccc3)C2)CC1 | ? | 16µM | . | ? | .
O=C(O)[C@H]1CCCC[C@@H]1c1c2ccc(=O)c(O)c-2oc2c(O)c(O)ccc12 | .[7.6 µM] | ? | .[11.5 µM] | ? | 4µM
Cc1nc(Nc2ccc3c(c2)OCCO3)c2oc3ccccc3c2n1 | ? | . | 16µM | / | .
SMILES | CRE-bla Fsk | HEK293 cAMP cs | ERK AVP block | TSHR agonist | Tau fil binding
COc1cc(C2=NOC(C(=O)N3CCCCCC3)C2)cc(OC)c1OC (configuration not stated) | ? | . | . | . | .
Cc1cc(C(=O)OCC(=O)N2CC(C)CC(C)C2)c(C)o1 (configuration not stated) | . | . | . | . | .
O=c1[nH]c2ccccc2n1CCCSCCCn1c(=O)[nH]c2ccccc21 | . | . | 32µM | / | .
COC(=O)c1sc(N2C(=O)C(O)=C(C(=O)c3ccc(C)o3)C2c2ccc(F)cc2)nc1C (configuration not stated) | 4µM | .[11.4 µM] | . | .[11.4 µM] | .[11.4 µM]
CCOC(=O)c1[nH]c2ccc(OC)cc2c1NC(=O)CN1CCC2(CC1)OCCO2 | 10µM | . | . | . | .
c1csc(-c2csc3nc(CN4CCOCC4)nc(NCc4ccc5c(c4)OCO5)c23)c1 | ? | 13µM | . | ? | .
C=CCn1c(SCC(=O)N2CCOCC2)nc2scc(-c3ccco3)c2c1=O | . | . | 32µM | . | .
CCOc1cc2c(cc1OCC)C(c1cc(OC)c(O)c(OC)c1)NCC2 (configuration not stated) | 10µM | . | ? | .[11.4 µM] | .
CCOC(=O)c1cnc(SCc2ccc(C)cc2)nc1N | ? | ? | . | ? | .
COc1ccc(-c2nnc3c4ccccc4c(C)nn23)cc1S(=O)(=O)N1CCN(CCO)CC1 | 10µM | . | ? | / | .
COc1cccc(Cn2c(=O)c(-c3cccs3)nc3cnc(OC)nc32)c1 | ? | ? | . | ? | .
O=c1c(-c2ccc(F)cc2)nc2cnc(N3CCOCC3)nc2n1C1CC1 | 5µM | . | . | . | .
COc1ccccc1C(=O)N1CCN(c2nc3cc(C)c(C)cc3cc2C#N)CC1 | ? | 13µM | . | ? | .
Nc1nc(Cl)cc(NCCO)n1 | .[7.6 µM] | .[11.4 µM] | .[11.5 µM] | .[11.4 µM] | .[11.4 µM]
COc1ccccc1OC[C@H](O)CN1CCN(CC(=O)Nc2c(C)cccc2C)CC1 | . | ? | . | ? | .
CCOc1ccc2[nH]c(=O)c(C(c3nnnn3Cc3ccco3)N3CCCC(C)C3)cc2c1 (configuration not stated) | ? | 7.9µM | . | ? | .
Cc1ccccc1Cn1c(=N)n(CC(O)c2ccco2)c2ccccc21 (configuration not stated) | ? | . | . | . | 16µM
CCC(=O)Nc1cc(-c2nnc(OC)c3ccccc23)ccc1N1CCOCC1 | ? | . | . | . | .
CC(C)CCn1c(N)c(S(=O)(=O)c2cccs2)c2nc3ccccc3nc21 | ? | . | . | 13µM | .
Oc1cccc(Nc2nc(NCC3CCCO3)c3ccccc3n2)c1 (configuration not stated) | . | ? | 16µM | ? | .
Cc1cc(C(=O)CSc2nnnn2-c2ccc(O)cc2)c(C)n1Cc1ccc2c(c1)OCO2 | ? | ? | . | ? | .
COc1ccc(Oc2nc(C)nc3c2oc2ccccc23)cc1 | ? | 25µM | . | ? | .

Screens from PubChem BioAssay.
